Calls of active or inactive are those of the source. Unless noted, how the calls were made is not given here.
Experiments:
[1] = A549 cell viability effects, profiling panel, calcein-AM fluorescence, 48 h, basal (AID 1162); settings: higher = more signal; further: test concentration not given here
[2] = adipocyte viability effects, profiling panel, cell-based, 3T3-L1 adipocytes, calcein-AM fluorescence, 48 h, basal (AID 1163); settings: 3T3-L1 adipocytes viability, higher = more signal; further: test concentration not given here
[3] = HepG2 cell viability effects, profiling panel, calcein-AM fluorescence, 48 h, basal (AID 1164); settings: higher = more signal; further: test concentration not given here
[4] = MM1S cell viability effects, profiling panel, calcein-AM fluorescence, 48 h, basal (AID 1165); settings: higher = more signal;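 further: viability of MM1S multiple myeloma cells under basal unstimulated conditions; test concentration not given here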
[5] = basal RPMI8226 viability, no added stimulus, profiling panel, cell-based, calcein-AM fluorescence, 48 h, PK04 Diversity Set (AID 1166); settings: RPMI8226 myeloma viability, higher = more signal;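 further: cells grown under basal conditions without added stimulus; test concentration not given here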
[6] = basal HepG2 mitochondrial membrane potential changes, profiling panel, cell-based, JC-1 fluorescence, 24 h, 100 nL compound (AID 1167); settings: higher = more signal; further: test concentration not given here
[7] = basal 3T3-L1 adipocyte mitochondrial potential changes, profiling panel, cell-based, JC-1 fluorescence, 3T3-L1 adipocytes, 24 h, 100 nL compound (AID 1168); settings: JC-1 mitochondrial fluorescence, higher = more signal, called active from +8 up or from −8 down; further: test concentration not given here
[8] = basal RPMI8226 mitochondrial membrane potential changes, profiling panel, cell-based, JC-1 fluorescence, 24 h, 100 nL compound (AID 1169); settings: RPMI8226 myeloma, JC-1 mitochondrial potential fluorescence, higher = more signal; further: test concentration not given here
[9] = basal MM1S mitochondrial membrane potential changes, profiling panel, cell-based, JC-1 fluorescence, 24 h, 100 nL compound (AID 1170); settings: higher = more signal; further: test concentration not given here
[10] = A549 lung cancer cell viability effects, profiling panel, resazurin fluorescence, 24 h, PK04 Diversity Set (AID 1171); settings: higher = more signal, called active from +8 up or from −8 down; further: test concentration not given here
[11] = HepG2 liver cancer cell viability effects, profiling panel, resazurin fluorescence, 24 h, PK04 Diversity Set (AID 1172); settings: higher = more signal; further: test concentration not given here
[12] = basal S. cerevisiae growth modulation, no modifier, primary screen, OD600, strain BY4716, 24 h, basal condition (AID 1173); settings: OD600, 24 h, higher = more signal, called active from +8 up or from −8 down
[13] = MM1S myeloma cell viability, profiling panel, resazurin fluorescence, basal, 24 h, PK04 Diversity Set (AID 1174); settings: higher = more signal, called active from +8 up or from −8 down;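 further: MM1S multiple myeloma cell line; test concentration not given here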
[14] = biological target: Dihydroorotate dehydrogenase (quinone), mitochondrial (Plasmodium falciparum (isolate 3D7)) (UniProt Q08210); assay: PfDHODH enzyme inhibitors, primary screen, biochemical, C-terminal His tag, absorbance 600 nm (AID 1175); settings: DCIP absorbance 600 nm, higher = more signal, called active from +8 up or from −8 down;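 further: recombinant parasite enzyme with a five histidine tag at its C terminus; test concentration not given here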
[15] = P. aeruginosa biofilm formation inhibitors, primary screen, strain PAO1, LB-PBS medium, absorbance 600 nm (AID 1176); further: test concentration not given here; settings: P. aeruginosa PAO1 growth/biofilm, A600, 12 h; higher = more signal
[16] = S. cerevisiae RM11-1a growth modifiers, primary screen, strain RM11-1a, OD600, basal, 24 h (AID 1177); settings: OD600, 24 h, higher = more signal, called active from +8 up or from −8 down;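 further: cultures grown under basal conditions with no added stressor; test concentration not given here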
[17] = E. coli acrAB mutant growth effects, primary screen, E. coli filamentation inducers, strain DRC39, OD650, 24 h (AID 1178); settings: higher = more signal, called active from +8 up or from −8 down;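 further: growth measured as culture turbidity by optical density at 650 nm; test concentration not given here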
[18] = E. coli acrAB mutant growth effects, primary screen, E. coli filamentation inducers, strain DRC39, OD650, 48 h (AID 1179);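 further: screen aims at cell division blockers that make cells filament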; settings: E. coli DRC39 delta-acrAB growth, higher = more signal, called active from +8 up or from −8 down
[19] = RPMI8226 myeloma cell viability, profiling panel, resazurin fluorescence, basal, 24 h, PK04 Diversity Set (AID 1180); settings: higher = more signal;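 further: RPMI8826 multiple myeloma cell line at 5000 cells per well; test concentration not given here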
[20] = biological target: E3 ubiquitin-protein ligase XIAP (Homo sapiens) (UniProt P98170); assay: XIAP binders, primary screen, biophysical, small-molecule microarray, fluorescence 635 nm (AID 1181); settings: small-molecule microarray binding, higher = more signal;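 further: score merges 667 nm emission and signal to noise over triplicate slides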
E3 ubiquitin-protein ligase XIAP (Homo sapiens), sequence (P98170 whole entry, looked up): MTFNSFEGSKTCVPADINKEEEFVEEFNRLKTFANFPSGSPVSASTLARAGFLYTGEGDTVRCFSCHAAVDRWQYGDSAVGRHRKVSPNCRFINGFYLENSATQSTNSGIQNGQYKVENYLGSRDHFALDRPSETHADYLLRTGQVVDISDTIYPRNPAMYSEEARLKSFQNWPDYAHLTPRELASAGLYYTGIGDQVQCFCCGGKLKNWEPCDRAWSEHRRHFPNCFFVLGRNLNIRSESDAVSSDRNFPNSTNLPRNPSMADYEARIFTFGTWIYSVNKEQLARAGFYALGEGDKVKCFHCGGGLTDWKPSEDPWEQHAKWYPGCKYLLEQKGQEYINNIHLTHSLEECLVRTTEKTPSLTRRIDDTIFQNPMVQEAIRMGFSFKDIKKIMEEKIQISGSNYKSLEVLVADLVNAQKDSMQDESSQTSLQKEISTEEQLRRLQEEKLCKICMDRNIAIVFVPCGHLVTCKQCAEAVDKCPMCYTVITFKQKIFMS

Dihydroorotate dehydrogenase (quinone), mitochondrial (Plasmodium falciparum (isolate 3D7)), sequence (Q08210 whole entry, looked up): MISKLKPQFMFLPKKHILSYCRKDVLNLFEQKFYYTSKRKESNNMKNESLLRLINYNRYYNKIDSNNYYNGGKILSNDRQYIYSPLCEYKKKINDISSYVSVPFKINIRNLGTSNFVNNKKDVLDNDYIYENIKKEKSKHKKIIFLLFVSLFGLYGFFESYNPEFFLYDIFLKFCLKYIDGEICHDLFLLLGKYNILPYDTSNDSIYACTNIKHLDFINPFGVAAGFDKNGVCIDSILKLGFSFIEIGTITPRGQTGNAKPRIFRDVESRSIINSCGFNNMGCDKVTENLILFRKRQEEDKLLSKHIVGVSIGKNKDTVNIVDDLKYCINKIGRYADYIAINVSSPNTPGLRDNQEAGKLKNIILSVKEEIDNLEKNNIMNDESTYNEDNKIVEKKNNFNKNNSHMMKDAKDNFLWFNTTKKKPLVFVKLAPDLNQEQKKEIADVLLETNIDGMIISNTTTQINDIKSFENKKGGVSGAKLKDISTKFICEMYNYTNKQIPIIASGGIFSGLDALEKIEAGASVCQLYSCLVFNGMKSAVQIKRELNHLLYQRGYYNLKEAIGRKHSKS

Structure (SMILES)	z-score [1]	z-score [2]	z-score [3]	z-score [4]	z-score [5]	z-score [6]	z-score [7]	z-score [8]	z-score [9]	z-score [10]	z-score [11]	z-score [12]	z-score [13]	composite z-score [14]	z-score [15]	z-score [16]	z-score [17]	z-score [18]	z-score [19]	composite z-score [20]
CCCN1C(=O)[C@]2(CCS(=O)(=O)c3ccccc3)N=C(c3ccc(OCCCO)cc3)O[C@@H]2c2ccccc21	1.27	1.86	-0.801	0.0361	-1.97	0.28	-0.494 (inactive)	-0.917	-1.28	-1.57 (inactive)	-0.264	-0.443 (inactive)	-0.278 (inactive)	0.507 (inactive)	0.0279 (inactive)	0.492 (inactive)	1.82 (inactive)	0.544 (inactive)	-0.967	-0.0773
COc1cc2c(cc1OC)CN(C(=O)[C@@H]1[C@H]3C(=O)O[C@H](c4ccccc4)[C@H](c4ccccc4)N3[C@H](c3ccc(O)cc3)[C@@]13C(=O)Nc1ccc(C#CC4(O)CCCCCC4)cc13)CC2	0.192	0.284	1.37	0.132	-0.0905	-0.769	-0.771 (inactive)	-0.767	-0.401	1.05 (inactive)	0.396	-0.313 (inactive)	0.323 (inactive)	-0.495 (inactive)	0.958 (inactive)	0.525 (inactive)	0.241 (inactive)	0.475 (inactive)	0.777	-0.0559
Cc1ccc(S[C@]2(C(=O)NCC(F)(F)F)CC(=O)N(C(C)C)[C@@H]2c2ccc(CO)cc2I)cc1	0.553	0.837	-0.0366	-2.2	-2.73	0.409	-0.374 (inactive)	-0.815	-1.12	0.683 (inactive)	-0.185	-1.52 (inactive)	-0.881 (inactive)	0.436 (inactive)	0.786 (inactive)	0.701 (inactive)	0.0212 (inactive)	-0.105 (inactive)	-2.05	-0.0013
COc1ccc(CCNC(=O)[C@@]2(Sc3ccc(C)cc3)CC(=O)N(C3CCCCC3)[C@@H]2c2ccc(CO)cc2I)cc1	1.06	-0.475	-0.242	-2.14	-2.93	-0.836	-0.792 (inactive)	-0.632	-1.33	1.11 (inactive)	0.594	0.0658 (inactive)	0.175 (inactive)	0.43 (inactive)	1.34 (inactive)	-0.382 (inactive)	0.258 (inactive)	0.238 (inactive)	-1.2	-0.276
COc1ccc(C(=O)Nc2ccc(CN3C(=O)[C@@]4(O[C@@H](CC(=O)N5CCC[C@H]5CO)[C@H]([Si](C)(C)c5ccc(OC)cc5)[C@H]4C)c4ccccc43)cc2)cc1	0.571	0.0638	0.269	-2.5	-3.93	3.78	0.926 (inactive)	-1.09	-0.447	0.336 (inactive)	0.294	-0.871 (inactive)	-0.675 (inactive)	-6.57 (inactive)	1.58 (inactive)	0.515 (inactive)	1.28 (inactive)	1.26 (inactive)	-0.677	0.0774
COC(=O)[C@@]1(Cc2ccc(OC)cc2)[C@H]2c3cc(C(=O)N(C)C)n(CCN4CNCC4=O)c3C[C@H]2CN1C(=O)c1ccccc1	-0.663	-0.261	-0.254	0.316	0.177	-0.812	0.489 (inactive)	-0.111	-1.28	0.367 (inactive)	0.642	0.124 (inactive)	0.622 (inactive)	-0.72 (inactive)	0.371 (inactive)	-0.188 (inactive)	0.479 (inactive)	-0.318 (inactive)	0.777	0.597
COc1ccc(C(O)C2C=CC3C(=O)N(c4ccccc4)C(=O)C3N2Nc2ccccc2F)cc1OCc1ccccc1 (stereo not given)	-0.0678	-1.77	-0.561	0.0664	-0.43	-1.51	-0.838 (inactive)	-0.75	-0.909	-0.179 (inactive)	-0.299	-0.737 (inactive)	-1.66 (inactive)	-0.318 (inactive)	1.11 (inactive)	-0.0242 (inactive)	-0.472 (inactive)	0.226 (inactive)	-1.55	0.0158

Reference: PubChem BioAssay
